# From ChEMBL document CHEMBL3988442, “University of Dundee, Small-Polar-MMV Screening Library” (2021)
# Out of some 69,000 compounds screened, about 1,000 (1.4%) showed an effect of 50% or more. For the sample, strong results were picked, then their nearest neighbours and some compounds at random.
# Test system: Leishmania donovani
# Assay: Leishmania intramacrophage assay
# Type: functional, organism-based
# Parameters: scale not given: in the data most compounds retested in dose-response had high values
smiles,measurement,setting,value
Cc1ccc(S(=O)(=O)N2CCc3nc(C4CCNCC4)ncc3C2)cc1.Cl,Percent Effect,"30 µM, 30.03 µM",-1.201%
O=S(=O)(c1ccccc1Cl)N1CCc2nc(C3CCNCC3)ncc2C1,Percent Effect,"30 µM, 30.03 µM",50.23%
Cl.O=S(=O)(c1ccc(Cl)cc1)N1CCc2nc(C3CCNCC3)ncc2C1,Percent Effect,"30.3 µM, […]",-22.35%
Cc1nc(C2CCCN2Cc2nc(C3CC3)no2)no1 (centres undefined),Percent Effect,30 µM,21.89%
CCCN(CCC)C(=O)c1cc(CN2CCC(O)CC2)on1,Percent Effect,"30.3 µM, […]",36.24%
CCn1ncc(Cn2cc(Cl)c(N)n2)c1C,Percent Effect,"30.3 µM, […]",-8.997%
COc1ccnc(CNc2nc(C)nc(C)c2C)c1,Percent Effect,"30.3 µM, […]",39.23%
COc1ccnc(CNc2nc(C)nc3ccsc23)c1,Percent Effect,"30.3 µM, […]",56.7%
Cc1nc(NCc2noc(C3CCCO3)n2)c2sccc2n1 (centres undefined),Percent Effect,"30.3 µM, […]",29.04%
CCc1csc(C2CCCN(C(=O)c3ccc4c(c3)OCO4)C2)n1 (centres undefined),Percent Effect,"30.3 µM, […]",-18.73%
Cc1ccc(S(=O)(=O)N2CC(C)Oc3ncccc32)c(C)c1 (centres undefined),Percent Effect,"30.3 µM, […]",55.69%
CC1CN(S(=O)(=O)c2ccc(F)cc2F)c2cccnc2O1 (centres undefined),Percent Effect,"30.3 µM, […]",30.4%
Cc1ccc(S(=O)(=O)N2CC(C)Oc3ncccc32)c(F)c1 (centres undefined),Percent Effect,"30.3 µM, […]",21.87%
CN(CC1(CO)CCC1)C(=O)c1cc(COc2ccccc2F)[nH]n1,Percent Effect,"30.3 µM, […]",-17.63%
COc1ccc2c(c1)CN(CC(=O)NC1CCCC1)CC2,Percent Effect,"30.3 µM, […]",-7.68%
COc1ccc2c(c1)CCCN(CC(=O)NCC1CCCO1)C2 (centres undefined),Percent Effect,"30.3 µM, […]",55.19%
COc1ccc2c(c1)CCCN(C(=O)NCC1CCCO1)C2 (centres undefined),Percent Effect,"30.3 µM, […]",6.687%
CC(=O)NC(C)C(=O)N(Cc1ccc(C)c(C)c1)C1CC1 (centres undefined),Percent Effect,"30.3 µM, […]",-3.591%
COc1ccccc1-c1ncc(CN2CCCC[C@H](N(C)C)C2)s1,Percent Effect,"30.3 µM, […]",36.23%
COc1ccccc1-c1ncc(CN2C[C@H](O)[C@@H](N3CCCC3)C2)s1,Percent Effect,"30.3 µM, […]",4.457%
COc1ccccc1-c1ncc(CN2C[C@@H](N(C)C)[C@H](C(C)C)C2)s1,Percent Effect,"30.3 µM, […]",52.36%
CNC(=O)CN1CC[C@H]2CN(C(=O)c3ccc(C)cc3)C[C@H]2C1.O=C(O)C(F)(F)F,Percent Effect,"30.3 µM, […]",2.501%
CCN1CCn2c(C)cnc2C12CCN(C(=O)N(C)C)CC2.O=C(O)C(F)(F)F.O=C(O)C(F)(F)F,Percent Effect,"30.3 µM, […]",6.426%
CC(C)c1cc(C(=O)N2CCOCC2CC(=O)c2ccco2)nn1C (centres undefined),Percent Effect,"30.3 µM, […]",-24.4%
Cc1nn(-c2ccccc2Cl)c(C)c1CCC(=O)O,Percent Effect,"30.3 µM, […]",-26.02%
NCC(c1ccc(Cl)cc1)N1CCc2sccc2C1 (centres undefined),Percent Effect,"30.3 µM, […]",40.17%
CC(C)c1ccc(C(CN)N2CCc3sccc3C2)cc1 (centres undefined),Percent Effect,"30.3 µM, […]",82.67%
NCC(c1ccccc1)N1CCc2sccc2C1 (centres undefined),Percent Effect,"30 µM, 30.03 µM",28.55%
O=C(NCCSC1CCCC1)c1ccc(F)cc1F,Percent Effect,"30.3 µM, […]",24.13%
COc1ccccc1N1CCN(C(=O)Cn2nc(C)c(Cl)c2C)CC1,Percent Effect,"30.3 µM, […]",31.83%
c1ccc2oc(CCCN3CCCC(Cn4cncn4)C3)nc2c1 (centres undefined),Percent Effect,30 µM,8.044%
Cc1cc(C(=O)N2C[C@H]3CC[C@@H]2CN(Cc2ccccn2)C3)nc(C)n1,Percent Effect,"30.3 µM, […]",16.91%
CC(=O)Nc1ccc(CNCC(O)c2ccc(Cl)cc2)cc1 (centres undefined),Percent Effect,"30.3 µM, […]",-0.7096%
CC(C)Nc1ncnc2c1CCN(c1cc(C(F)(F)F)ncn1)CC2,Percent Effect,"30.3 µM, […]",9.513%
CCN(C(=O)NCc1ccc(C)cc1OC)C(C)c1cccnc1 (centres undefined),Percent Effect,"30.3 µM, […]",51.84%
CCN(C(=O)NCc1ccccc1OC(F)F)C(C)c1cccnc1 (centres undefined),Percent Effect,"30.3 µM, […]",43.41%
CCOc1ccccc1CNC(=O)N(CC)C(C)c1cccnc1 (centres undefined),Percent Effect,"30.3 µM, […]",14.76%
Cc1ccc2c(n1)N(CC1CC1)CCN(Cc1cnn(C)c1)C2,Percent Effect,"30.3 µM, […]",26.83%
Cc1ccc2c(n1)N(Cc1cccnc1)CCN(C(=O)C1CC=CC1)C2,Percent Effect,"30.3 µM, […]",-19.75%
Cc1ccc2c(n1)N(Cc1cccnc1)CCN(Cc1cnn(C)c1)C2,Percent Effect,"30.3 µM, […]",76.22%
Cc1nn(C)c(Cl)c1C1CCCN1C(=O)c1nccnc1N (centres undefined),Percent Effect,"30 µM, 30.03 µM",1.892%
CC(NC(=O)NCCCn1cncn1)c1ccccc1Cl (centres undefined),Percent Effect,"30 µM, 30.03 µM",-19.77%
O=C(O)Cc1cnc(-c2c(Cl)cccc2Cl)s1,Percent Effect,"30.3 µM, […]",39.96%
Cc1noc([C@H]2C[C@H]3OCC[C@H]3N(Cc3ccc(F)cc3)C2)n1.O=C(O)C(F)(F)F,Percent Effect,"30.3 µM, […]",51.58%
CCc1ccc(CN2C[C@@H](c3nc(C)no3)C[C@H]3OCC[C@H]32)o1.O=C(O)C(F)(F)F,Percent Effect,"30.3 µM, […]",-6.961%
Cc1noc([C@H]2C[C@H]3OCC[C@H]3N(Cc3ccc4c(c3)OCO4)C2)n1.O=C(O)C(F)(F)F,Percent Effect,"30 µM, 30.03 µM",25.3%
Cc1cccnc1NC(=O)c1ccc(F)c(S(=O)(=O)NC2CC2)c1,Percent Effect,"30.3 µM, […]",2.163%
CC(=O)Nc1ncc(S(=O)(=O)Nc2cccc(F)c2)s1,Percent Effect,"30.3 µM, […]",-21.07%
CC(=O)Nc1ncc(S(=O)(=O)Nc2cccc(O)c2)s1,Percent Effect,"30.3 µM, […]",53.03%
CC(=O)Nc1ncc(S(=O)(=O)Nc2cccc(C)c2)s1,Percent Effect,"30.3 µM, […]",11.84%
Cc1cnc(N2CC[C@@H]3OC(COCC(=O)N(C)C)CC[C@@H]32)nc1.O=C(O)C(F)(F)F (some centres undefined),Percent Effect,"30.3 µM, […]",4.675%
Cc1cnc(N2CC[C@@H]3O[C@@H](COCC(=O)N(C)C)CC[C@@H]32)nc1.O=C(O)C(F)(F)F,Percent Effect,"30.3 µM, […]",58.41%
CN(C)C(=O)COC[C@@H]1CC[C@H]2[C@H](CCN2c2ncccn2)O1.O=C(O)C(F)(F)F,Percent Effect,"30.3 µM, […]",37.88%
Cc1nnc(CCNC2CCN(c3ncnc4c(C)csc34)CC2)s1,Percent Effect,"30 µM, 30.03 µM",49.19%
COCc1noc(CNc2nc(C3CCCC3)nc3c2CCNCC3)n1,Percent Effect,"30.3 µM, […]",8.376%
Cc1cnn(CCNCC(O)c2cccc(Br)c2)c1 (centres undefined),Percent Effect,"30.3 µM, […]",97.73%
Cc1nccn1Cc1nnc(C2CCN(c3ccncc3F)CC2)n1C,Percent Effect,"30.3 µM, […]",4.988%
Cc1noc(C)c1CN(C)C(=O)c1nc(N2CCCC2)ncc1Cl,Percent Effect,"30.3 µM, […]",-8.961%
CC(C)(C)NC(=O)C1CSCN1S(=O)(=O)c1ccccc1F (centres undefined),Percent Effect,"30.3 µM, […]",-3.758%
COCCNc1nc2c(c(NCC3CCOC3)n1)CCNCC2 (centres undefined),Percent Effect,"30.3 µM, […]",32.27%
Cc1ccc(SCCCNC(=O)c2cn([C@H]3CC[C@@H](N)CC3)nn2)cc1,Percent Effect,"30.3 µM, […]",94.34%
CCC(C)NC(=O)NCc1cc2n(n1)CCCN(C1CCCCC1)C2 (centres undefined),Percent Effect,"30.3 µM, […]",50.3%
CCN1CCOCC12CCN(c1cnccn1)CC2.O=C(O)C(F)(F)F,Percent Effect,"30.3 µM, […]",19.49%
Cc1cccc(CN2CCc3ncnc(N4CCOCC4)c3CC2)n1.O=C(O)C(F)(F)F,Percent Effect,"30 µM, 30.03 µM",-4.013%
CC(C)OCCC(=O)NS(=O)(=O)N1CCOc2ccccc21,Percent Effect,"30.3 µM, […]",-11.14%
OCc1cn(Cc2cccc(F)c2)nn1,Percent Effect,"30.3 µM, […]",6.732%
COCCN(Cc1cccs1)c1nc(CCN)nc2ccccc12,Percent Effect,"30.3 µM, […]",70.83%
O=C1CC2(CCN(Cc3ccc4cccc(O)c4n3)CC2)CN1,Percent Effect,"30.3 µM, […]",0.5464%
Cc1cc(N2CCC(N(C)C(=O)c3ccccc3)CC2)nc(C)n1,Percent Effect,"30 µM, 30.03 µM",62.61%
Cc1csc(CCNC(=O)N2CCC(NC(=O)OC(C)(C)C)CC2)n1,Percent Effect,"30.3 µM, […]",-5.066%
C/N=C1\c2cc3cc(OC)ccc3n2CCN1C.Cl,Percent Effect,"30.3 µM, […]",10.14%
c1cc2nc(C3CCNCC3)nn2cc1NC1CCC1,Percent Effect,"30.3 µM, […]",33.34%
COCCCN1CC2(CCCCN2C(C)=O)CC1=O (centres undefined),Percent Effect,"30.3 µM, […]",13.42%
Cc1cnc(C)c(N2CCCC(CO)(Cc3ccccc3C)C2)n1 (centres undefined),Percent Effect,"30.3 µM, […]",58.45%
O=C1CC(c2cccnc2)c2c(c(C(=O)O)cn2-c2ccc(Cl)cc2)N1 (centres undefined),Percent Effect,"30.3 µM, […]",19.15%
CCOC1(C)C(=O)c2ccccc2N1Nc1ccccc1C(=O)CC (centres undefined),Percent Effect,"30.3 µM, […]",19.56%
CC(C)COc1cccc(-c2nc3c([nH]2)CCNC3)c1,Percent Effect,"30.3 µM, […]",95.75%
Cc1nc(N)ncc1C(=O)N1CCCC(CCc2ccc(F)c(F)c2)C1 (centres undefined),Percent Effect,"30.3 µM, […]",6.718%
CC(Cc1cccnc1)Nc1ncnc2cccc(F)c12 (centres undefined),Percent Effect,"30.3 µM, […]",5.204%
Cc1cc(C(=O)NCc2cccnc2N2CCCC(O)C2)c(C)o1 (centres undefined),Percent Effect,"30.3 µM, […]",26.29%
CCCN1CC[C@@H]2[C@@H](CO[C@H]2CNC(=O)c2nccn2C)C1.O=C(O)C(F)(F)F,Percent Effect,"30.3 µM, […]",42.84%
COc1ccc(C2CCCN2C(=O)c2ccc(=O)n(C)c2)cc1OC (centres undefined),Percent Effect,"30.3 µM, […]",-9.758%
CC(=O)Nc1nc(C(=O)N2CCCC2c2noc(C(C)C)n2)cs1 (centres undefined),Percent Effect,"30.3 µM, […]",-12.95%
Cc1c(C)n(Cc2ccccn2)c2nc3c(c(N)c12)CCCCC3,Percent Effect,"30.3 µM, […]",38.18%
Cc1nc(N)cc(N2CCCC(COc3cccc(F)c3)C2)n1 (centres undefined),Percent Effect,"30.3 µM, […]",87.26%
CC(C)C(=O)N1CC[C@H]2N(C)CC[C@@]2(C(=O)Nc2cccnc2)CC1.O=C(O)C(F)(F)F.O=C(O)C(F)(F)F,Percent Effect,"30.3 µM, […]",36.27%
Cc1ccccc1CC1(CO)CCCN(c2ncnc3sccc23)C1 (centres undefined),Percent Effect,"30.3 µM, […]",67.14%
COCCNc1nc(C2CCCC2)nc2c1CCNCC2,Percent Effect,"30 µM, 30.03 µM",63.78%
CCN(CC)C(=O)c1ccn(COc2ccccc2)n1,Percent Effect,"30 µM, 30.03 µM",25.56%
O=C(O)C(F)(F)F.O=C([C@H]1COC[C@H]2CN(c3ncc(F)cn3)C[C@H]21)N1CCOCC1,Percent Effect,"30.3 µM, […]",11.96%
O=C(O)C(F)(F)F.O=C(c1ccnnc1)N1CCN2C[C@H](Oc3cccc(F)c3)C[C@H]2C1,Percent Effect,"30 µM, 30.03 µM",5.462%
OC(CNc1ncnc2c1CCNCC2)C(F)(F)F (centres undefined),Percent Effect,"30.3 µM, […]",26.97%
CCC(CNC(=O)NCc1cc[nH]n1)N1CCCC1 (centres undefined),Percent Effect,"30.3 µM, […]",10.3%
COCCCNC(=O)COc1ccccc1C(F)(F)F,Percent Effect,"30.3 µM, […]",6.767%
CN(C)CCN1CC[C@@H]2[C@@H]1CCN2C(=O)c1cccc(Cl)c1,Percent Effect,"30.3 µM, […]",54.02%
COc1ccccc1N1CCN(C(=O)CSCC2CC2)C(C)C1 (centres undefined),Percent Effect,"30.3 µM, […]",-23.1%
CN1[C@H]2CC[C@@H]1CN(C(=O)c1ccc(-c3ccccc3)[nH]1)CC2,Percent Effect,"30.3 µM, […]",78.84%
CCc1cc(NCCCc2nc(C)no2)nc(-c2ccncc2)n1,Percent Effect,"30.3 µM, […]",-6.6%
COc1ccccc1NCC(=O)NCc1scnc1C,Percent Effect,"30.3 µM, […]",29.29%
Cc1csc(N2CCN(Cc3cscn3)CC2C)n1 (centres undefined),Percent Effect,"30.3 µM, […]",-18.36%
Cc1nc(CN2CCO[C@H]3CN(C(=O)c4cccn4C)C[C@H]32)cs1,Percent Effect,"30.3 µM, […]",20.02%
CCc1c(C(=O)N2CCN(C)[C@@H]3CS(=O)(=O)C[C@@H]32)[nH]c2ccccc12,Percent Effect,"30.3 µM, […]",-15.51%
Cc1cncc(C(=O)N2CCC3(CC2)NC(=O)CC3c2ccccc2)c1.O=C(O)C(F)(F)F (centres undefined),Percent Effect,"30.3 µM, […]",4.194%
CCOc1ccc(NC(=O)c2cnc(N3CCCC3)nc2C)cc1,Percent Effect,"30 µM, 30.03 µM",16.9%
